The list is not random: actives were taken first. Their share in the collection is about 11%.
3T3 cytotox = kills NIH 3T3 cells | AID 1345082 | Potency, µM (doses to about 96.7 µM), inactives show at the top dose activity change, negative = cytotoxicity, actives largely listed as inhibitors | NIH 3T3 viability, CellTiter-Glo ATP luminescence, 48-72 h | 4.3% of 94,000 active; further: nearly all actives have a fitted effect of over 55% in size
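First NIH 3T3 cells are plated at 400 cells/well; next compound is pinned in; then plates incubate 48 or 72 hr at 37 °C; finally CellTiter-Glo is added and luminescence read after 10 min.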
FLuc inh = inhibitors of firefly (Photinus pyralis) luciferase; 2.5% of 76,000 active; purified P. pyralis luciferase, luminescence, biochemical; AID 1347043; Potency, µM (top dose mostly 115 µM), hits mostly inhibitors; P08659; further: nearly all actives have a fitted effect of over 65% in size
Target sequence (P08659 whole entry, looked up): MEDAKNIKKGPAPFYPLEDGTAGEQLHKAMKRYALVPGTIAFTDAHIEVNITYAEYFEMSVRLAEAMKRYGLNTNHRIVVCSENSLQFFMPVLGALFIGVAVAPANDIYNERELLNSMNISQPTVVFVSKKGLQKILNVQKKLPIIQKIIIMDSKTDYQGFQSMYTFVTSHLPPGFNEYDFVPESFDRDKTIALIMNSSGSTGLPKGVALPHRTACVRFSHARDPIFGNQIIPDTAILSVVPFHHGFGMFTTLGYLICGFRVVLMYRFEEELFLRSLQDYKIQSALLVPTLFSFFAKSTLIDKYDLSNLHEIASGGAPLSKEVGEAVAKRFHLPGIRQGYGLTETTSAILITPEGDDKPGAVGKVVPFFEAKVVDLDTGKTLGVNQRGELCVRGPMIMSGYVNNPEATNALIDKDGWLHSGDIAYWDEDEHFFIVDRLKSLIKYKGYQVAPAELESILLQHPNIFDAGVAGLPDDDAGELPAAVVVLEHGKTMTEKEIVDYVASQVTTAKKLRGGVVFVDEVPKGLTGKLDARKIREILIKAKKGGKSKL
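Luminescence read by CCD imaging after purified firefly luciferase (10nM final) was added to substrate buffer holding 10uM D-luciferin and 10uM ATP, pH 7.5, pre-dosed with compound.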
HEK293 tox = cytotoxic compounds in HEK 293 cells. 6.6% of 94,000 active. HEK 293 viability, ATP luminescence (CellTiter-Glo), 48-72 h. AID 1345083. Potency, µM (doses to about 115 µM), for the others: top-dose activity change, negative = cytotoxicity, hits mostly inhibitors; further: nearly all actives have a fitted effect of over 60% in size
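Read-out: CellTiter-Glo ATP luminescence. Cells: HEK 293, 250 cells/well. Exposure: 48 or 72 hr, 37 degree Celsius.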
NPR1 antag = blocks ANP-stimulated signaling of human Npr1 receptor; HEK293 hNpr1 GloSensor cGMP, ANP-stimulated luminescence; Potency, µM (highest dose often 46.3 µM), without a hit: top-dose activity change, negative = inhibition, usual class: inhibitors; 1.6% of 76,000 active; calls by dose curve; further: nearly all actives have a fitted effect of over 60% in size
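Compound pre-incubated 30 min at room temperature on GloSensor-loaded HEK293 cells stably carrying hNpr1 and the pGS-40F cGMP biosensor. Stimulation uses hNppA at 0.1 nM final; luminescence is taken at baseline and 20 min post-agonist.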
Starred values were filed as active, the others as inactive; i = inactive; u = inconclusive; x = not tested or not shown; [ ] = dose if it differs, or a comment. Unless noted, the call rests on the fitted dose curve; in most records, active means well fitted curve in the direction sought with a large enough effect; inconclusive means small, poorly fitted or top-dose-only effect, or another doubt; inactive means no such curve, though single readings can be large; an effect the other way counts as inactive or inconclusive. On the % scale 0 is the no-effect control and ±100 the full control effect; potency means the concentration at half of the fitted maximal effect.

SMILES | 3T3 cytotox | FLuc inh | HEK293 tox | NPR1 antag
Cc1nc(-c2ccc(C(F)(F)F)cc2)cc([C@H]2CN3CC[C@H]2C[C@@H]3CNC(=O)C2CC2)n1 | u | i | u | 3%
O=C(CCc1nc2ccccc2[nH]1)N1[C@H]2CC[C@@H]1c1cnc(-c3ccc(F)cc3)nc1C2 | -13% | i | -28% | -2%
O=C(c1ccco1)N1[C@H]2CC[C@@H]1c1cnc(-c3ccc(F)cc3)nc1C2 | -26% | i | 45µM* | u
COc1cc2c(cc1OCc1ccccc1)N(C(=O)c1c[nH]c3ccccc13)CC21CCN(C)CC1 | 20µM* | i | 22µM* | -4%
COc1cc2c(cc1OCc1ccccc1)N([S+](=O)([O-])c1cn(C)cn1)CC21CCN(C)CC1 | u | i | u | -2%
Cc1ncc2c(n1)C[C@@H]1CC[C@H]2N1C(=O)Nc1ccc2c(c1)OCCO2 | 4% | 32µM* | i | 5%
Cc1noc(C)c1S(=O)(=O)N1[C@H]2CC[C@@H]1c1cnc(-c3ccc(F)cc3)nc1C2 | u | i | 45µM* | u
Cc1nc(-c2ccc(N(C)C)cc2)cc([C@H]2CN3CC[C@H]2C[C@@H]3CNCc2cccc(C#N)c2)n1 | 28µM* | u | 25µM* | -21%
Cc1nc(-c2ccc(N(C)C)cc2)cc([C@H]2CN3CC[C@H]2C[C@@H]3CNC(=O)C2CC2)n1 | 100µM* | i | 71µM* | -2%[70.6 µM]
Cn1nc(C(=O)N[C@@H]2COCC[C@@H]2OCc2cscn2)c2ccccc21 | 0% | i | 4% | 10%
CC[C@H]1CN2CC[C@H]1C[C@@H]2CNS(=O)(=O)c1cccc(F)c1 | -12%[174 µM] | i | i | 0%[70.6 µM]
COc1cc2c(cc1OCc1ccccc1)NC(=O)C21CCN(c2nc(C)cnc2C)CC1 | u | i | 35µM* | -23%
Cn1nccc1C(=O)N1[C@H]2CC[C@@H]1c1cnc(-c3ccc(F)cc3)nc1C2 | u | i | u | u
O=C(CCc1nc2ccccc2s1)N1[C@H]2CC[C@@H]1c1cnc(-c3ccc(F)cc3)nc1C2 | -26% | i | 40µM* | 0.71µM*
COc1cc2c(cc1OCc1ccccc1)N(C(=O)c1cc3ccccc3[nH]1)CC21CCN(C)CC1 | 22µM* | i | 20µM* | -1%
O=C(Cc1ccccc1)N1Cc2ccccc2CC2(CCCN2Cc2ccncc2)C1 (stereo not given) | -18% | x | u | x
CSCC(=O)Nc1ccc2n(c1=O)C[C@H]1C[C@@H]2CN(C(=O)COc2ccccc2)C1 | 79µM* | i | -14%[172 µM] | -3%[70.6 µM]
CCn1ccc(C(=O)N2[C@H]3CC[C@@H]2c2cnc(-c4ccc(F)cc4)nc2C3)n1 | -27% | i | u | -14%
CCOC(=O)[C@@H]1[C@H]2c3ccccc3N(CCOC)C(=O)[C@H]2N(C(=O)OCC)[C@@H]1c1ccccc1 | -27% | x | u | x
O=C1Nc2ccccc2C12CCN(CC1CCCCC1)CC2 | -14% | x | u | x
COc1cc2c(cc1OCc1ccccc1)NC(=O)C21CCN(c2cnccn2)CC1 | 79µM* | i | 63µM* | -27%[70.6 µM]
COC[C@H]1CCCN1C[C@H]1CN2CC[C@H]1C[C@@H]2CNC(=O)c1ccc(N(C)C)cc1 | 71µM* | i | u | 0%[70.6 µM]
Cn1nc(-c2ccccc2)cc1[C@H]1CN2CC[C@H]1C[C@@H]2CNC(=O)c1ccco1 | -10%[174 µM] | i | 3%[172 µM] | -1%[70.6 µM]
CC(=O)c1ccc(NC(=O)NC[C@H]2C[C@@H]3CCN2C[C@@H]3c2cc(-c3ccco3)nc(C)n2)cc1 | u | i | 79µM* | 6%
CC1CN2CC(O)CC2CN1 (stereo not given) | i | x | i | x
Cc1nc(-c2ccc(N(C)C)cc2)cc([C@H]2CN3CC[C@H]2C[C@@H]3CNC(=O)N2CCOCC2)n1 | u | i | u | 0%
COc1cc2c(cc1OCc1ccccc1)N(C(=O)c1cccc3[nH]ccc13)CC21CCN(C)CC1 | 20µM* | i | u | 1%
Cc1nc(-c2ccc(N(C)C)cc2)cc([C@H]2CN3CC[C@H]2C[C@@H]3CNC(=O)C(C)(C)C)n1 | 89µM* | i | 56µM* | 1%[70.6 µM]
CC(=O)c1ccc(NC(=O)NC[C@H]2C[C@@H]3CCN2C[C@@H]3c2cc(-c3cccs3)nc(C)n2)cc1 | u | i | 89µM* | -2%

High-throughput results (PubChem)
